# Source: PubChem (several laboratories)
# Calb biofilm kill: kills Candida albicans biofilms; C. albicans biofilm + clotrimazole, Alamar Blue; inhibition, % at 6 µM; actives 0.14% (n = 85,000); AID 834;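 active = inhibition above 20%; inactive = inhibition below 20%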;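 also: preformed 24 hr biofilms exposed to compound for 48 hr; 0% = biofilm without compound and 100% = blank killed by clotrimazole plus chlorhexidine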
# Smad3 inh: inhibitors of human Smad3 transcription factor binding | TR-FRET Smad3/Dy647-FoxH1 peptide binding, europium anti-His | actives 0.29% (n = 88,000) | P84022 | inhibition, % at 25 µM;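 active = compounds that reduce the energy-transfer binding signal between the protein and its labelled peptide by more than half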;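 also: 0% = Smad3 plus labelled peptide maximal FRET and 100% = peptide-only background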
# Target sequence (P84022 whole entry, looked up): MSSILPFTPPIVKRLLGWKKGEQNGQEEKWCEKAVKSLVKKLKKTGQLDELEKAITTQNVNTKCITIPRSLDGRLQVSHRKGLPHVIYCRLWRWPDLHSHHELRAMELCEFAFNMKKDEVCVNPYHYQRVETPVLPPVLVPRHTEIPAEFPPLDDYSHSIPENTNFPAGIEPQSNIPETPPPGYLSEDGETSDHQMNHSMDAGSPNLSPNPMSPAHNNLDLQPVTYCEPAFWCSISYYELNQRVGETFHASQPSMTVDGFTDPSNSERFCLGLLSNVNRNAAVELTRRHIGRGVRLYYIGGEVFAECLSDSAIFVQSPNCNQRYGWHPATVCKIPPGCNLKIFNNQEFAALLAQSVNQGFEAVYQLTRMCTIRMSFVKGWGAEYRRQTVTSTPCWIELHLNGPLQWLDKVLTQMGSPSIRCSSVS
# ERa coact inh: blocks coactivator binding to human estrogen receptor alpha. P03372. TR-FRET ER-alpha LBD / SRC-1 peptide, estradiol-bound. inhibition, % at 25.6 µM. actives 1.7% (n = 86,000). AID 629; in the data active = inhibition above about 50%;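 also: 0% = receptor plus peptide control and 100% = peptide only without receptor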
# ERb SRC1 inh: ER-beta (human) coactivator binding inhibition; Q92731; TR-FRET ER-beta LBD / SRC1-Cy5 peptide binding; receptor agonist-loaded with 1 µM estradiol; inhibition, % at 25.6 µM; actives 1.3% (n = 86,000);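 active = compounds whose percent inhibition of the receptor-coactivator binding signal exceeds about 50% in the single-dose screen, limit read from the data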;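 also: 0% = receptor plus peptide wells without compound and 100% = peptide-only wells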
# ERa SRC1 pot: ER-alpha (human) coactivator binding potentiation; TR-FRET ERalpha-LBD/SRC-Cy5 coactivator binding, 2 h; 100 = basal binding, no effect; actives 1.3% (n = 86,000); P03372; AID 639; coactivator binding (% of control), % at 25.6 µM; in the data active = activity above about 200%;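 also: binding measured in presence of low estradiol as agonist stimulus; 0% = peptide alone without receptor and 100% = receptor with peptide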
# * hit, by the source's call; . = no result shown; [ ] = another dose, or the depositor's remark. An excerpt weighted towards active compounds, which were near 3.6% of everything screened.
SMILES,Calb biofilm kill,Smad3 inh,ERa coact inh,ERb SRC1 inh,ERa SRC1 pot
O=C1c2ccccc2C(=O)c2c(Nc3cc4c5c(ccc6c7ccc8c9c(cc(Nc%10cccc%11c%10C(=O)c%10ccccc%10C%11=O)c(c3c56)c97)-c3ccccc3C8=O)C(=O)c3ccccc3-4)cccc21,.,73.4*,.,.,.
COc1ccc(-n2nnnc2SCC(=O)NCc2ccco2)cc1OC,7.6,10.5,11.3,17.6,96.0
CC(C)c1nc2oc3c(NCc4cccnc4)ncnc3c2c2c1CCC2,2.4,-5.1,-10.3,16.4,515.1*[fluorescence artefact?]
O=C(CN1C(=O)C2(OCCO2)c2ccccc21)c1ccc(Br)cc1,4.0,-8.9,-8.7,-0.5,97.9
Cc1ccccc1-n1c(SC/C(O)=C(\C#N)c2nc3ccccc3[nH]2)nnc1-c1ccncc1,.,5.0,62.5*[fluorescence artefact?],54.2*,78.5
CCOc1ccc2nc(NCCNC(=O)Nc3cccc(C)c3)c(C#N)cc2c1,10.7,4.2,51.1*[fluorescence artefact?],10.6,121.0
CCCSc1nnc(Cn2c(=O)sc3ccccc32)n1-c1ccccc1,5.8,0.6,-6.5,86.4*[fluorescence artefact?],125.9
COc1ccccc1CNC(=O)c1cc2c(=O)n(C)c3ccccc3c2n1C,10.4,6.9,26.4,26.5,127.1
C/C(CC1CC2=C(CC1(C)C)C(C)(C)CCC2)=N\NC(N)=S (centres undefined),9.6,5.0,0.2,0.2,79.9
COc1ccc(-c2nnc(SCC#N)o2)cc1,3.9,8.3,3.7,-9.3,84.7
Cc1cc(NC(=O)CSc2nnc(-c3ccoc3C)o2)no1,10.9,-0.6,-9.3,-6.8,115.9
Cc1cc(C)n2nc(SCc3cc(=O)oc4cc(O)ccc34)nc2n1,7.2,31.2,57.9*,61.7*[fluorescence artefact?],98.7
O=C1C2C3C=CC(C3)C2C(=O)N1CNc1ccc(O)cc1 (centres undefined),-3.7,8.8,61.0*[fluorescence artefact?],87.3*[fluorescence artefact?],46.6
Cc1ccc(-c2nc3ncccc3o2)cc1NC(=O)Cc1ccc(Cl)cc1,5.8,-17.1,51.7*[fluorescence artefact?],37.4,131.9
Cc1cc(C)c(NC(=O)CSc2nc3ccc(NC(=O)CSc4nnnn4Cc4ccccc4)cc3s2)c(C)c1,-1.6,1.6,67.3*,7.2,114.4
O=S(=O)(O)[C@@H](c1ccccc1)[C@@H](O)c1ccccc1,.,2.5,.,.,.
CC(=O)Nc1cc(CN2CCCCC2)c(O)c2ncccc12,.,13.1,.,.,.
O=C(O)c1ccc(CNCc2ccccc2)cc1,.,-8.7,.,.,.
Nc1ccc2nc3n(c(=O)c2c1)CCC3,-3.1,1.8,11.4,18.4,214.7*
Cc1ccc(C(=O)CSC2=C(C#N)C(c3ccco3)C3=C(CC(C)(C)CC3=O)N2)cc1 (centres undefined),3.7,-1.6,-0.1,-1.3,200.4*
CN(C)CC(=O)N1c2ccccc2CCc2ccc(NC(=O)c3ccc(N)cc3)cc21,2.8,0.9,78.7*,69.3*[fluorescence artefact?],36.1
COc1ccc(-n2c(=O)c3c4c(sc3n3c(C)nnc23)CC(C)CC4)cc1 (centres undefined),11.1,-0.7,10.2,2.8,85.5
COC(=O)c1ccc(CSc2nc3ccccc3[nH]2)o1,5.5,3.3,-0.3,-4.3,100.9
Cc1nnc(NCc2ccco2)c2ccccc12,2.8,4.2,-4.0,2.9,107.5
Cc1cc(C(=O)O)ccc1-n1c(C)ccc1C,-1.2,3.3,57.4*,49.4,21.8
SMILES,Calb biofilm kill,Smad3 inh,ERa coact inh,ERb SRC1 inh,ERa SRC1 pot
COc1ccc(-n2nnnc2SCC(=O)Nc2ccc3c(c2)OCCO3)cc1OC,6.8,-2.9,35.8,24.1,210.0*
Cc1onc(-c2ccccc2Cl)c1C(=O)NCc1ccccn1,-3.0,-2.4,-5.1,-0.6,112.4
CCOC(=O)N1CCN(c2ncnc3c2oc2nc(C(C)C)c4c(c23)CCC4)CC1,2.8,3.3,6.8,29.3,311.9*[fluorescence artefact?]
Cn1c(Cn2c(=O)sc3ccccc32)nnc1SCC(=O)NC1CCCCC1,20.6*,8.3,-2.8,-18.4,133.6
CCC(=O)c1cn(CC(=O)NCc2cccnc2)c2ccccc12,4.8,4.3,-17.2,-18.9,113.9
C/C(=N\NS(=O)(=O)c1ccc(C)cc1)P(=O)(O)O,.,5.9,.,.,.
Cc1cccc(N2CCN(C(=O)c3cccc(N4C(=O)C5CC=CC(C)C5C4=O)c3)CC2)c1C (centres undefined),2.4,-7.0,1.9,-7.6,91.7
CCc1nc2ccccc2c(=O)n1NC(=O)c1c(O)c2ccccc2[nH]c1=O,1.4,10.6,-36.4,0.2,272.9*
Cc1cccc(NC(=O)NCc2ccc3c(c2)cc(C)n3C)c1,0.9,16.5,-0.3,10.1,163.2
O=C(Nc1ccc(Cl)cn1)C1CCCN1S(=O)(=O)c1ccccc1 (centres undefined),6.0,7.9,-12.2,-9.1,109.5
Cc1cc(SCC(=O)c2ccc3c(c2)OCO3)nc2ccccc12,2.2,4.3,15.6,4.2,440.7*[fluorescence artefact?]
